Structures are written as SMILES. A structure can be active in one record and inactive in another. Calls of active or inactive are those of the source. The calls were made as follows: active = hit-call score of the fitted dose curve at least 0.9, where 1 is the maximum; inactive = score below 0.9.

The term AC50 denotes the midpoint of the concentration-response curve, whichever way the signal moves.

X-box-binding protein 1 (Homo sapiens), sequence (P17861 whole entry, looked up): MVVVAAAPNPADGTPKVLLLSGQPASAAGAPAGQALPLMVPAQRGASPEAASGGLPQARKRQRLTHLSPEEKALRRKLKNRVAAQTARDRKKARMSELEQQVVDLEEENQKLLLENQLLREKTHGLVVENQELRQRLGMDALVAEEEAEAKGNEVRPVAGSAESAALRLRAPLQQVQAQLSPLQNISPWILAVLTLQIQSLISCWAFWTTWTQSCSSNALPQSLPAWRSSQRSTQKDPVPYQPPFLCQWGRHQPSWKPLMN

The test concerns the target X-box-binding protein 1 (Homo sapiens) (UniProt P17861). Kind of test: ATG_Xbp1_CIS: Attagene CIS-FACTORIAL HepG2 Assay for human X-box Binding Protein 1 (XBP1) (AID 2282972). Particulars: HepG2 XBP1 cis-element reporter, Attagene multiplex; actives raise or lower the signal. As for the experimental part:
ATG_CIS is a cell-based, multiplexed-readout assay that uses HepG2, a human liver cell line, with measurements taken at 24 hours after chemical dosing in a 24-well plate.ATG_Xbp1_CIS is one of 52 assay component(s) measured or calculated from the ATG_CIS assay. It is designed to make measurements of mRNA induction, a form of inducible reporter, as detected with fluorescence intensity signals by Reverse transcription polymerase chain reaction (RT-PCR) and Capillary electrophoresis technology.Data from the assay component ATG_Xbp1_CIS was analyzed into 1 assay endpoint. This assay endpoint, ATG_Xbp1_CIS, was analyzed with bidirectional fitting relative to DMSO as the negative control and baseline of activity. Using a type of inducible reporter, measures of mRNA for gain or loss-of-signal activity can be used to understand the reporter gene at the transcription factor-level as they relate to the gene XBP1. Furthermore, this assay endpoint can be referred to as a primary readout, because this assay has produced multiple assay endpoints where this one serves a reporter gene function. To generalize the intended target to other relatable targets, this assay endpoint is annotated to the dna binding intended target family, where the subfamily is basic leucine zipper.
Human liver HepG2 cells are transiently transfected with multiple reporter transcription units (MRTUs) in 6-well plates using FuGene 6 reagent (Roche; 3 ml FuGene/1 mg DNA). The MRTU constructs are regulated by a cis-regulating element (promoter). […] A major difference between the CIS and TRANS system is that in CIS activities of endogenous TFs are measured, whereas the TRANS assay evaluates changes in activities of exogenous, chimeric NR-Gal4 proteins. […] At the end of 24 hour incubation, total RNA was isolated using TriZol reagent (Invitrogen). The isolated RNA is then reverse-transcribed using oligo(dT) primer and Mo-MLV reverse transcriptase (Invitrogen) with DNAse I (Ambion) treatment for 30 min. The one-tenth of the produced cDNA was amplified by PCR using Taq DNA polymerase (Invitrogen) and two reporter sequence-specific primers. The PCR products were fluorescently labeled by primer extension with 6-arboxyfluorescein (6-FAM) 5'-labeled reporter sequence-specific primer (2 min at 95 C, 20 s at 68 C and 10 min at 72 C) and these products were digested with 5U of HpaI (New England Biolabs) for 2h at 37 C. The fragments were purified using Qiaquick PCR columns (Qiagen), analyzed on an ABI 3130xL genetic analyzer (Applied Biosystems) with peak positions identified by using a set of X-rhodamine (ROX)-labeled MapMarker1000 molecular weight standards (BioVentures). The raw capillary electrophoresis data was processed using Attagraph software (Attagene).
Turning to `CC(C)OC(=O)C(C)(C)Oc1ccc(C(=O)c2ccc(Cl)cc2)cc1`, the AC50 was 54.4 µM (active). `OCC(CO)n1cnc(-c2ccc(F)cc2)c1-c1ccnc(Oc2ccccc2)n1`: the call was inactive.

Turning to `O=C1CCCCC1`, the outcome was inactive. On to `O=C1OC(c2ccc(O)cc2)(c2ccc(O)cc2)c2ccccc21`, for which the AC50 is 30 µM (active). In the case of `CC(=O)OC1CC(C)OC(C)O1` (stereo not given), the call was inactive. On the same count and under the same terms, the value for `C/C=C/C=C/C(=O)O` was “inactive”. Turning to `CCN(CC)CCOc1ccc(C(=C(Cl)c2ccccc2)c2ccccc2)cc1`, the AC50 was 11.2 µM (active) and the molecule was called inactive. `NCCOCCOCCN`: the call was inactive. The same measure, in the same setting: then `COC(=O)CCCC(=O)OC`, with “inactive”; and `COC(=O)[C@H]1[C@H]2C[C@@H]3c4[nH]c5cc(OC)ccc5c4CCN3C[C@H]2C[C@@H](OC(=O)c2cc(OC)c(OC)c(OC)c2)[C@@H]1OC`, with “inactive”; and `NC=O`, with “inactive”. As for `CCCCCCC(CCCCCCCCCCC(=O)OCC(COC(C)=O)OC(C)=O)OC(C)=O` (stereo not given), the call was inactive. Consider `CCCCCCCCCC[N+](C)(C)[O-]`, for which the outcome was inactive. Still for that read-out and setting: then `CCC(C)N(C)C(=O)c1cc2ccccc2c(-c2ccccc2Cl)n1` (stereo not given), with “inactive”; and `CCCCC(CC)CO` (stereo not given), with “inactive”; and `NC1CCCCC1`, with “inactive”. On the same count and under the same terms, then `CC(C)(C)c1ccccc1`, with “inactive”; and `C=CCCCCCCCCCCCC`, with “inactive”. On the same count and under the same terms, the value for `O=C1NC(=O)C(c2ccccc2)(c2ccccc2)N1` was “inactive”; that for `COc1ccc(C(=O)Nc2nc3ccccc3c(NCc3ccccc3)c2C#N)cc1` was “inactive”. For `CCCCC(CC)COP(=O)(OCC(CC)CCCC)OCC(CC)CCCC` (stereo not given), the molecule was classed as inactive. On the same count and under the same terms, then `Cc1cc(Cc2ccc(N)c(C)c2)ccc1N`, with “inactive”. For `N[C@@H](Cc1c[nH]c2ccccc12)C(=O)O`, the result was inactive. Same read-out and setting: the value for `CCCCCCCCCCCCCCCCO` was “inactive”. Same read-out and setting: the value for `O=C1c2c(O)cccc2Cc2cccc(O)c21` was “inactive”; that for `Cc1cc(SC2=C(O)C[C@@](CCc3ccc(N)cc3)(C(C)C)OC2=O)c(C(C)(C)C)cc1CO` was “inactive”.

In the case of `Nc1nc(Cl)nc2c1ncn2[C@H]1C[C@H](O)[C@@H](CO)O1`, the molecule was called inactive. `Cn1cnc2c1c(=O)[nH]c(=O)n2C`: the molecule was classed as inactive.

Take `CC(C)c1cccc(C(C)C)c1`: the molecule was classed as inactive. With `O=C(N[C@@H](c1ccccc1)[C@@H]1CCCCN1)c1cccc(C(F)(F)F)c1Cl`, the AC50 was 33 µM (active). On to `O=C(O)c1[nH]n(-c2ccc(S(=O)(=O)O)cc2)c(=O)c1N=Nc1ccc(S(=O)(=O)O)cc1`, for which the result was inactive. As to `CCCCOC(=O)CCCCC(=O)OCCCC`, the call was inactive. `Cc1cn([C@H]2C=C[C@@H](CO)O2)c(=O)[nH]c1=O`: the outcome was inactive. Take `O=C(O)c1cccnc1`: the call was inactive and the AC50 is 25.2 µM (active). `CCc1cc(C2=C(C(=O)O)N(c3ccccc3C(F)(F)F)S(=O)(=O)c3ccccc32)cc2c1OCO2`: the molecule was classed as inactive. On the same count and under the same terms, the value for `CN(C)CCCN(C)CCCN(C)C` was “inactive”; that for `COC(=O)CCC(=O)OC` was “inactive”. On to `NC(=Nc1ccccc1)Nc1ccccc1`, for which the AC50 was 57.2 µM (active).

(Values after PubChem BioAssay (EPA / NIEHS).)
